Assay results as given in PubChem BioAssay AID1053188 (Broad Institute, 2014).
Among all 83,000 compounds or so, about 780 (0.94%) were called active.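 Rule for the calls: active = mean inhibition of at least 50% with a set share of replicates also reaching that level; inconclusive = no clear call, values can overlap the other calls; inactive = the rest.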 Many of the other results were omitted from the sample, so actives are more common in it than they were.

test: inhibitors of CD40-induced NF-kB signaling, primary screen, BL2 cells, luciferase reporter, single point (AID 1053188); settings: CD40L-induced, 4 h, hits give high values; at 10 µM unless noted;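 note: 0% = neutral control wells and 100% = IKK inhibitor VII at 50 µM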

inhibition, inactive:
N#C[C@@H]1[C@@H](c2ccc(C#Cc3cccc(F)c3)cc2)[C@H](CO)N1C(=O)C1CCOCC1 -15.7% [at 25 µM]
CN1C(=O)c2cc(NS(=O)(=O)CC(F)(F)F)ccc2OC[C@H]2O[C@@H](CC(=O)NCc3ccc(Cl)c(Cl)c3)CC[C@@H]21 -2.48% [at 25 µM]
Cc1cc(C(=O)Cn2cnc3cc([N+](=O)[O-])ccc3c2=O)c(C)n1CC1CCCO1 (configuration not stated) 0.959%
C/C=C/c1ccc(OCC(O)CN2CCCCCCC2)c(OC)c1 (configuration not stated) 0.219%
CCCCC(=O)Nc1ccc2c(c1)OCCO2 -54.6%
COc1ccccc1C(=O)NNC(=O)c1ccc(NC(=O)c2ccccc2)cc1 11.1%
C[C@H]1CN([C@@H](C)CO)C(=O)CCCn2cc(nn2)CO[C@H]1CN(C)C(=O)Nc1cccc(C(F)(F)F)c1 3.26% [at 25 µM]
CN(C)CCCN(C(=O)c1ccc(S(=O)(=O)N2CCCCCC2)cc1)c1nc2cc3c(cc2s1)OCCO3 -0.778%
O=C(NCCc1ccc(F)cc1)c1ccc(S(=O)(=O)N2CCCCC2)cc1 -1.19%
CN(CC(=O)Nc1ccc(OC(F)(F)F)cc1)C(=O)C1CCC1 -5.45%
O=C(COC(=O)c1ccc2c(c1)OCCO2)NCc1ccccc1Cl -15%
CC(OC(=O)CNC(=O)c1ccc(Cl)c([N+](=O)[O-])c1)C(=O)NCc1ccco1 (configuration not stated) 21.2%
O=C(COC(=O)Cc1ccc([N+](=O)[O-])cc1)NC1CCCCCC1 2.86%
O=C([C@@H]1[C@@H](CO)[C@@H]2Cn3c(ccc(C4=CCCCC4)c3=O)[C@H]1N2Cc1nccs1)N1CCCCC1 -4.97% [at 25 µM]
CCc1nnc(NC(=O)c2cccc(S(=O)(=O)N(C)c3ccc(OC)cc3)c2)s1 2.59%
COCCNC(=O)CSc1nc(N)c(NC(=O)c2ccco2)c(=O)[nH]1 6.02%
COc1ccc(S(=O)(=O)N2CCOCC2)cc1NC(=O)CSc1cc(C)ccc1C 2.01%
CC(=O)Nc1ccc(-c2csc(NC(=O)Nc3ccccc3)n2)cc1 -27.4%
N#C[C@H]1[C@@H](c2ccc(C#CC3CCCC3)cc2)[C@H](CO)N1C(=O)Nc1ccc(F)cc1 12%
Cc1ccc2c(c1)c1ncn(CCC3=CCCCC3)c(=O)c1n2C -13.8%
CC1(C(=O)O)CCCN(C(=O)/C=C/c2ccccc2)C1 (configuration not stated) 4.26%
COCCCN(C(=O)CSCc1ccc(C)cc1)c1c(N)n(Cc2ccccc2)c(=O)[nH]c1=O 10%
Cc1ccc(OCCCC(=O)Nc2ccc3c(c2)OCCO3)cc1 8.39%
O=C(C[C@H]1C=C[C@@H](NC(=O)c2cnccn2)[C@H](CO)O1)NCc1ccccc1F 3.55% [at 25 µM]
CC(C)NC(=O)N(C)C[C@H]1Oc2ccc(N(C)C)cc2CC(=O)N(C)C[C@@H]1C 6.49%
COc1ccc2ccccc2c1CNc1nnnn1C -1.14%
Cc1ccc(S(=O)(=O)NCCC(=O)NNC(=O)C2COc3ccccc3O2)cc1 (configuration not stated) -6.13%
O=C1COc2ccc(C(=O)COC(=O)c3ccccc3Cl)cc2N1 -59.8%
CCOc1ccc(S(=O)(=O)N2CCC(C(=O)OCc3ccc(OC)cc3)CC2)cc1 0.411%
CC(C)C[C@H](NC(=O)Nc1cccc(C(F)(F)F)c1)C(=O)O 17.4%
CCOc1ccc(NC(=O)NNC(=O)c2ccc(Cl)cc2Cl)cc1 10.3%
C[C@@H]1C(=O)N[C@H](c2ccc3c(c2)OCO3)CC=CC[C@H](C)Oc2ccccc2C(=O)N1C (mixture of isomers) 3.83% [at 25 µM]
Cc1ccc(NC(=O)c2ccco2)cc1 -36.5%
C[C@H]1CN([C@@H](C)CO)C(=O)c2cc(C#CC3(O)CCCC3)cnc2O[C@@H]1CN(C)C(=O)Cc1ccccc1 -19.3% [at 25 µM]
Cc1ccc(/C([O-])=C(/C(=S)NCc2ccco2)[n+]2ccccc2)cc1[N+](=O)[O-] 4.58%
CCOC(=O)c1ccc[n+](CC(=O)Nc2ccccc2OC(F)F)c1 -5.94%
CCOc1cc(C(=O)N(Cc2ccccc2)c2ccc(C)cc2)ccc1OCC(=O)N1CCOCC1 -0.92%
Cn1c(N)cc(-c2ccc(F)cc2)c(C#N)c1=O 4.59%
CN(C)C(=O)c1ccc(-c2ccc(C3[C@@H]4CN(C(=O)Nc5ccccc5)C[C@H]3N4)cc2)cc1 (some centres not stated) 8.08% [at 25 µM]
C/C=C/c1cnc2c(c1)C(=O)N([C@@H](C)CO)C[C@@H](C)[C@@H](CN(C)C(=O)C1CCOCC1)O2 -23% [at 25 µM]

inhibition, active:
COc1ccc(C#Cc2ccc([C@H]3[C@@H](CO)N4CCCCN(S(=O)(=O)c5cn(C)cn5)C[C@H]34)cc2)cc1 66.3% [at 25 µM]
COc1ccc(C(=O)Nc2ccccc2C(=O)N/N=C/c2ccccc2OC)cc1 53.7%
CC(C)NC(=O)N1[C@H](C#N)[C@H](c2ccc(C#CC3CCCCC3)cc2)[C@H]1CO 52.1%
NC(N)=N/N=C/c1ccc(OCc2ccc(Cl)cc2Cl)cc1 83.8%
N#C[C@@H]1[C@H](c2ccc(C#Cc3cccc(F)c3)cc2)[C@@H](CO)N1C(=O)C1CCCC1 60.3%
CCCN(CC(=O)Nc1ccccc1C)C(=O)c1ccc(OCC(=O)N2CCOCC2)c(OCC)c1 23.3%
Cc1cccc(-c2ccc(C3[C@@H]4CN(C(=O)Nc5ccc(C(F)(F)F)cc5)C[C@H]3N4)cc2)c1 (some centres not stated) 55.5%
N/C(=N\OC(=O)Cc1ccc([N+](=O)[O-])cc1)c1ccccn1 64.7%
Cc1ccc(/C=C/C(=O)OCC(=O)NCc2ccc(Cl)cc2)o1 50.7%
CC[C@H]1CN2CCc3cc(OC)c(OC)cc3[C@@H]2C[C@@H]1C[C@H]1NCCc2cc(OC)c(OC)cc21 89.6%
O=C1C(Cl)=C(Oc2ccccc2)C(=O)c2ccccc21 100%
C[C@@H]1CC=CC[C@H](c2ccc(F)cc2)NC(=O)[C@@H](Cc2ccccc2)N(C)C(=O)c2ccccc2O1 (mixture of isomers) 53.9% [at 25 µM]
